Screening data deposited in PubChem by National Center for Advancing Translational Sciences (NCATS).
HT1080NT lethal – kills 2HG-producing HT-1080-NT fibrosarcoma cells; 1.6% of 360,000 active; HT-1080-NT fibrosarcoma viability, CellTiter-Glo ATP luminescence, 48 h; Potency, µM (titrated, usually from 46.1 µM), without a hit: top-dose activity, negative = less viability, actives largely listed as cytotoxic;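 further: NT is the 2HG producing partner of a matched IDH1 knockdown line; potency means the concentration at half of the fitted maximal effect; 0% = DMSO-treated cells and -100% = media-only wells without cells; nearly all actives have a fitted effect of over 55% in size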
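750 cells/well, RPMI + 5% FBS; 2 h settle, compound pin-transfer, 48 h at 37 degrees C. CellTiter-Glo 10 min RT, luminescence. Normalized to DMSO and media-only wells.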
IL1B secr inh – blocks inflammasome-driven IL-1 beta release. THP-1 LPS/ATP IL-1B secretion, AlphaLISA, 16 h; stronger effect = lower value. activity change, % at 57.5 µM. 4.7% of 360,000 active. AID 743279; in the data active means activity change below about -50%; inconclusive means mostly about -30% to -49%
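THP-1 cells pretreated 1 hr with compounds (up to 57.5 uM final), then stimulated with LPS (250 ng/mL final) plus ATP (1.25 mM final); secreted IL-1B measured by AlphaLISA after 16 hr, decreased signal indicating inhibition.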
HT1080 IDH1KD tx – HT-1080 IDH1 knockdown cell toxicity (counter line); 2% of 360,000 active; Potency, µM (series often up to 46.1 µM), for inactives: top-dose activity, negative = toxicity, actives largely listed as cytotoxic; HT-1080 IDH1 knockdown viability, ATP luminescence, 48 h; AID 686971;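 further: potency means the concentration at half of the fitted maximal effect; 0% = DMSO wells and -100% = cell-free medium wells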
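HT-1080-IDH1KD cells (IDH1 knocked down), 750/well in RPMI with 5% FBS, treated with compound 48 h at 37 degrees C. Viability by CellTiter-Glo luminescence, normalised to DMSO and no-cell wells; concentration-response curves classed.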
TDP1 cell noCPT – qHTS for Inhibitors of human tyrosyl-DNA phosphodiesterase 1 (TDP1): qHTS in cells in absence of CPT; DT40 Tdp1-/- hTDP1 cells, no CPT, ATP luminescence, 48 h; Potency, µM (highest dose often 46.2 µM), without a hit: at the top dose activity change, negative = growth inhibition, most hits filed as inhibitors; 15% of 420,000 active; AID 686978, 2013; further: potency means the concentration at half of the fitted maximal effect; nearly all actives have a fitted effect of over 55% in size
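Stably hTDP1-transfected Tdp1-null chicken DT40 cells were treated with library compounds minus camptothecin and grown for at least 48 hr at 37 °C, after which cellular ATP was quantified by luminescence.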
DT40 TDP1 CPT – growth inhibition of DT40 Tdp1-/-;hTDP1 cells with camptothecin (screen for TDP1 inhibitors); Potency, µM (titrated, usually from 46.2 µM), without a hit: top-dose activity change, negative = growth inhibition, most hits filed as inhibitors; chicken DT40 Tdp1-/-;hTDP1 cells + 20 nM CPT, ATP luminescence, 48 h; 12% of 420,000 active; AID 686979; further: potency means the concentration at half of the fitted maximal effect; nearly all actives have a fitted effect of over 55% in size
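Chicken DT40 Tdp1-/- cells stably complemented with human TDP1 were seeded at 400 cells/well in medium containing 20 nM camptothecin, exposed to pin-transferred compounds, and grown at 37 °C for at least 48 hr. Viability was read as ATP luminescence.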
The depositor's hits bear a star; i = inactive; ? = inconclusive; . = not tested or not shown; [ ] = another dose, or the depositor's remark. A selection: hits, their analogues and other compounds. The true share with any hit is near 19%. Unless noted, the call rests on the fitted dose curve; in most records, active means well fitted curve in the direction sought with a large enough effect; inconclusive means small, poorly fitted or top-dose-only effect, or another doubt; inactive means no such curve, though single readings can be large; an effect the other way counts as inactive or inconclusive. Unless noted, on the % scale 0 is the no-effect control and ±100 the full control effect.

SMILES	HT1080NT lethal	IL1B secr inh	HT1080 IDH1KD tx	TDP1 cell noCPT	DT40 TDP1 CPT
COc1cccc(CNc2nc3cc(-c4ccccc4)sc3c(=O)n2C)c1OC	?	-3.8	?	29.1µM*	16.4µM*
COc1ccc(-c2ccc(OC)c([C@H]3[C@H]4C=CC[C@@H](C)[C@@H]4C(=O)N3Cc3ccccc3)c2)cc1	2.1%	41.0	0.4%	14.6µM*	14.6µM*
COc1ccc(C(CNC(=O)c2cccc(Br)c2)N2CCCC2)cc1 (stereo not drawn)	3.2%	-13.2	-0.7%	?	?
Cc1oc2c(c1C(=O)c1ccccc1)C(=O)C(=O)c1ccccc1-2	18.4µM*	-88.3*	18.4µM*	1.84µM*	1.16µM*
COc1c(C)cc(Br)cc1C(=O)Nc1ccc(S(N)(=O)=O)cc1	-24.9%	-3.8	-18.9%	-18.1%	1.0%
O=C(Cc1ccc(Cl)cc1)Nc1ccccc1C(=O)N1CCCC1	-3.7%	0.0	-0.4%	-13.3%	-1.0%
Cc1cccc(N2CCN(C(=O)c3cccc(N4C(=O)C5C6C=CC(C6)C5C4=O)c3)CC2C)c1 (stereo not drawn)	?	11.4	?	20.6µM*	13µM*
Cc1ccccc1C(=O)Nc1ccnn1C1CCN(C2CCSCC2)CC1	-0.8%	i	4.1%	-12.1%	-10.5%
COC(=O)C1=C(C)N(c2ccccc2)/C(=C/c2cccs2)C1=O	15.1%	-2.1	-18.9%	?	-28.0%
CSc1ccc(-c2nc3ccc(C)cn3c2Nc2ccccc2C)cc1	.	.	.	6.6%	-18.3%
O=C(NC(=S)N1CCN(c2ccc([N+](=O)[O-])cc2)CC1)c1ccccc1	-0.2%	8.0	4.4%	3.26µM*	?
Cc1cc2c(ncn2C)c(NS(=O)(=O)c2ccc(Cl)cc2)c1C	-3.8%	-5.2	-19.3%	-10.5%	-1.3%
Cc1ccc(NS(=O)(=O)c2ccc3c(c2)CCC(=O)N3)cc1	-3.9%	-12.3	1.9%	1.0%	2.6%
COc1cc2c(NC3CCN(C)CC3)nc(N3CCCN(C)CC3)nc2cc1OCCCCCC(N)=O	2.3%	.	2.6%	?	7.1%
CC1=CN2C(=N)/C(=C\c3cn(CCCOc4ccccc4)c4ccccc34)C(=O)N=C2S1	?	-2.2	?	?	14.6µM*
CCS(=O)c1ccccc1C(=O)OCC(=O)Nc1cccc(S(=O)(=O)N2CCCCC2)c1 (stereo not drawn)	-8.8%[9.24 µM]	3.6	-4.5%	5.8µM*	11.6µM*
COc1ccc(NC(=O)CCSc2nc(-c3ccc(OC)cc3)cc(C(F)(F)F)n2)cc1	.	.	.	-17.8%	-24.7%
COc1ccc(-n2c(Cc3cccn3C)nnc2SCC(=O)Nc2cccc(F)c2)cc1	-4.1%	?	-3.9%	25.9µM*	23.1µM*
Cc1ccc(C(=O)NCCc2cccc(Cl)c2)cc1[N+](=O)[O-]	-6.4%	-56.5*	8.4%	20.6µM*	20.6µM*
OCCNc1c2ccccc2nc2c(F)c(F)c(F)c(F)c12	?	-92.6*	4.61µM*	2.31µM*	2.06µM*
CN1CCN(C(=O)c2cc3nc(-c4ccccc4)cc(-c4ccccc4)n3n2)CC1	14.6µM*	?	?	?	-27.8%
CN(C)c1ncc2ncc(=O)n(Cc3ccc(F)cc3)c2n1	.	.	.	20.6µM*	10.3µM*
COc1ccc(-n2c(CNC(=O)c3cccc4ccccc34)nnc2SC)cc1	.	.	.	-21.4%	9.1%
O=C(NCc1cccnc1)[C@@H]1CC=C[C@@H]2CCN(C3CCCCC3)C(=O)[C@@H]21	.	.	.	1.6%	-4.5%
OC[C@@H]1CN(CCN2CCOCC2)C[C@H](n2cnc3c(NC4CCC4)ncnc32)O1	0.5%	8.8	16.7%	7.1%	-7.5%
COc1cc(NS(=O)(=O)c2ccc(NC(=O)C34CC5CC(CC(C5)C3)C4)cc2)ncn1	-11.4%	15.8	-16.4%	?	?
O=C1CN(S(=O)(=O)c2ccccc2)c2ccccc2N1	0.7%	23.0	-1.9%	-4.6%	1.7%
